Only some compounds are listed: those with a hit (about 19% of all), similar ones and a draw of the others.
IL-1B inflam inh: qHTS for Inhibitors of Inflammasome Signaling: IL-1-beta AlphaLISA Primary Screen. THP-1 LPS/ATP IL-1B secretion, AlphaLISA, 16 h; stronger effect = lower value. activity change, % at 57.5 µM. 360,000 compounds, 4.7% hits. AID 743279, 2014; in the data active = activity change below about -50%; inconclusive = mostly about -30% to -49%; note: % is set by controls: 0 for no effect and ±100 for the full control effect
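Secreted IL-1B measured by AlphaLISA bead assay after 16 h compound exposure of THP-1 cells; compounds (final up to 57.5 uM) added 1 h before LPS (250 ng/mL) and ATP (1.25 mM) stimulation; lower signal means less secretion.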
TDP1 cell noCPT: qHTS for Inhibitors of human tyrosyl-DNA phosphodiesterase 1 (TDP1): qHTS in cells in absence of CPT. DT40 Tdp1-/- hTDP1 cells, no CPT, ATP luminescence, 48 h. Potency, µM (doses to about 46.2 µM), inactives show top-dose activity change, negative = growth inhibition, hits mostly inhibitors. 420,000 compounds, 15% hits; note: potency is the fitted concentration of half-maximal effect; % is set by controls: 0 for no effect and ±100 for the full control effect; nearly all actives have a fitted effect of over 55% in size
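A cellular qHTS used chicken DT40 cells lacking endogenous Tdp1 but carrying stably transfected human TDP1. Compounds were applied without camptothecin, and cell growth kinetics were judged by ATP-dependent luminescence after ≥48 hr.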
TGFb inhibitor: qHTS for Inhibitors of TGF-b. Potency, µM (series often up to 46.1 µM), without a hit: top-dose activity, negative = inhibition, most hits filed as inhibitors. HepG2 CAGA-GFP TGF-b/SMAD3 reporter, GFP fluorescence, 18 h; TGF-beta stimulated, 500 pg/mL final. AID 588855, 2011. 410,000 compounds, 1.2% hits; note: potency is the fitted concentration of half-maximal effect; % is set by controls: 0 for no effect and ±100 for the full control effect; nearly all actives have a fitted effect of over 65% in size
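Per well, imaged GFP fluorescence of HEPG2 CAGA-GFP cells gives the signal; cells get compound, then TGF-beta (500 pg/mL final), 18 h at 37 degrees C; %Activity versus -TGF-beta and +DMSO controls.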
TDP1 inh: qHTS Assay for Inhibitors of Tyrosyl-DNA Phosphodiesterase (TDP1) | Potency, µM (titrated, usually from 130 µM), for inactives: at the highest dose activity change, negative = inhibition, usual class: inhibitors | Tyrosyl-DNA phosphodiesterase 1 (Homo sapiens), Q9NUW8 | 350,000 compounds, 0.28% hits | recombinant TDP1, AlphaScreen DNA substrate cleavage; note: potency is the fitted concentration of half-maximal effect; % is set by controls: 0 for no effect and ±100 for the full control effect; nearly all actives have a fitted effect of over 40% in size
Target sequence (Q9NUW8 whole entry, looked up): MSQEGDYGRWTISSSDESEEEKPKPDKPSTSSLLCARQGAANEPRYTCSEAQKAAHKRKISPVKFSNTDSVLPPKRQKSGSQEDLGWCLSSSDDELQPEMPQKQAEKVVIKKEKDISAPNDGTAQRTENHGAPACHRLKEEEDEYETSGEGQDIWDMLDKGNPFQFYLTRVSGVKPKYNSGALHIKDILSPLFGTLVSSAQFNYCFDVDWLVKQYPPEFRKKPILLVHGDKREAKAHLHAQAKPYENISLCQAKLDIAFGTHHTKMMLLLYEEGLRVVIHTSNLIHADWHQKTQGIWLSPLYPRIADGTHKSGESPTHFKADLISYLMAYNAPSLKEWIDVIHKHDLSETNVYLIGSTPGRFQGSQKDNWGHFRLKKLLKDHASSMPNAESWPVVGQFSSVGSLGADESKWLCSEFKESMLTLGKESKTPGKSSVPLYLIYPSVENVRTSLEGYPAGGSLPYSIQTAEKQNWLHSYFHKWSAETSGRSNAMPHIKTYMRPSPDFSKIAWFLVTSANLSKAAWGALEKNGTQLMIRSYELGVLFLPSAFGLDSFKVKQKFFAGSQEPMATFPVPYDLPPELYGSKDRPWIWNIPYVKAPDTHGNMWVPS
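Recombinant E. coli-expressed Tdp1 (1 nM) preincubated with compound 15 min at RT, then 5'-biotin/3'-phosphotyrosine-FITC DNA substrate (15 nM) added for 5 min. AlphaScreen beads (10 ug/ml) added, 10 min RT; tyrosine-FITC cleavage read as signal loss.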
TDP1 cell CPT: qHTS for Inhibitors of human tyrosyl-DNA phosphodiesterase 1 (TDP1): qHTS in cells in presence of CPT; chicken DT40 Tdp1-/-;hTDP1 cells + 20 nM CPT, ATP luminescence, 48 h; Potency, µM (top dose mostly 46.2 µM), inactives show at the top dose activity change, negative = growth inhibition, usual class: inhibitors; 420,000 compounds, 12% hits; AID 686979, 2013; note: potency is the fitted concentration of half-maximal effect; % is set by controls: 0 for no effect and ±100 for the full control effect; nearly all actives have a fitted effect of over 55% in size
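Chicken DT40 Tdp1-/- cells complemented with human TDP1, 400 cells/well, exposed to compounds plus 20 nM camptothecin for at least 48 h at 37 C; viability read as ATP content by CellTiter-Glo luminescence.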
HepG2 viability: qHTS for Inhibitors of TGF-b: Cytotox Counterscreen | HepG2 CAGA-GFP viability, ATP luminescence, 18 h | Potency, µM (doses to about 46.1 µM), for inactives: at the top dose activity change, negative = cytotoxicity, most hits filed as cytotoxic | 410,000 compounds, 0.76% hits | AID 588856, 2011; note: potency is the fitted concentration of half-maximal effect
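HepG2 CAGA-GFP cells (1000/well, DMEM with 1% FBS) received compound, then TGF-beta at 500 pg/mL final, and were incubated 18 hours at 37 degrees C. Viability was read by CellTiter-Glo luminescence. Media-only wells were set as complete cell-killing and DMSO as no toxicity.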
* marks the source's active call; other numbers are inactive results; ? = inconclusive; nt = no result shown. Unless noted, calls come from the whole dose curve; as a rule, active = well fitted curve in the direction sought with a large enough effect; inconclusive = small, poorly fitted or top-dose-only effect, or another doubt; inactive = no such curve, though single readings can be large; an effect the other way counts as inactive or inconclusive.

SMILES | IL-1B inflam inh | TDP1 cell noCPT | TGFb inhibitor | TDP1 inh | TDP1 cell CPT | HepG2 viability
Cc1[nH]n(-c2ccccc2)c(=O)c1C(C[N+](=O)[O-])c1ccc(Br)cc1 (configuration not stated) | -15 | 9.2µM* | -23% | 9% | 12µM* | -24%
Cc1nc2c(C)cccc2cc1C(=O)N/N=C/c1ccc(C(=O)O)cc1 | 22 | ? | -3% | -3% | ? | 5%
O=C(NCCN1C(=O)S/C(=C\c2ccc(Cl)c(Cl)c2)C1=O)c1ccc2c(c1)C(=O)N(Cc1ccncc1)C2=O | ? | 12µM* | -7% | 6% | 13µM* | -15%
Cc1ccc(-c2c[n+](CC(=O)Nc3cc(=O)n(C)c(=O)n3C)c3n2CCC3)cc1 | 0 | 15µM* | -25% | 3% | ? | -5%
CCOC(=O)c1c(C)oc2nc(C)nc(NCc3cccc(OC)c3)c12 | nt | ? | 1% | -1% | 16µM* | -3%
COc1ccc(S(=O)(=O)N2CCCCCC2)cc1N(C)S(=O)(=O)c1ccc(C)cc1 | -3 | 13µM* | ? | 3% | ? | -9%
CCNC(=S)Nc1ccc(Cl)cc1 | 16 | -34% | 4% | -3% | -17% | 11%
COc1ccc(-c2cc(C(F)(F)F)nc(SCCC(=O)Nc3ccc(O)cc3)n2)cc1 | nt | nt | ? | 2% | nt | -45%
COc1cccc(-n2cc(C(=O)OCc3ccc(F)c(F)c3)c3ccccc3c2=O)c1 | nt | ? | -4% | 3% | ? | 10%
CN=c1scc(-c2cccs2)n1/N=C/c1ccc(O)c(O)c1O | -2 | 5.8µM* | -25% | 8% | 12µM* | -23%
COc1ccc(CNCCc2ccccc2)cc1OCC(N)=O | -6 | 1% | 1% | 2% | -4% | 7%
CC(=O)c1cccc(NC(=O)c2cc3sc(Cl)cc3n2C)c1 | nt | ? | 7% | 8% | -27% | -16%
